# Bioassay records: PubChem, several laboratories
# Hits are enriched below; roughly 3.5% of the tested compounds scored in any of these assays.
# Anthrax LF inh2 = anthrax lethal factor protease inhibition | AID 588501 | multiplex microsphere protease cleavage assay, LF | hit rate 0.12% among 360,000 | inhibition, % at 10 µM; also: plate controls were buffer without enzyme for full effect and enzyme alone for no effect
# Target sequence (P15917 whole entry, looked up): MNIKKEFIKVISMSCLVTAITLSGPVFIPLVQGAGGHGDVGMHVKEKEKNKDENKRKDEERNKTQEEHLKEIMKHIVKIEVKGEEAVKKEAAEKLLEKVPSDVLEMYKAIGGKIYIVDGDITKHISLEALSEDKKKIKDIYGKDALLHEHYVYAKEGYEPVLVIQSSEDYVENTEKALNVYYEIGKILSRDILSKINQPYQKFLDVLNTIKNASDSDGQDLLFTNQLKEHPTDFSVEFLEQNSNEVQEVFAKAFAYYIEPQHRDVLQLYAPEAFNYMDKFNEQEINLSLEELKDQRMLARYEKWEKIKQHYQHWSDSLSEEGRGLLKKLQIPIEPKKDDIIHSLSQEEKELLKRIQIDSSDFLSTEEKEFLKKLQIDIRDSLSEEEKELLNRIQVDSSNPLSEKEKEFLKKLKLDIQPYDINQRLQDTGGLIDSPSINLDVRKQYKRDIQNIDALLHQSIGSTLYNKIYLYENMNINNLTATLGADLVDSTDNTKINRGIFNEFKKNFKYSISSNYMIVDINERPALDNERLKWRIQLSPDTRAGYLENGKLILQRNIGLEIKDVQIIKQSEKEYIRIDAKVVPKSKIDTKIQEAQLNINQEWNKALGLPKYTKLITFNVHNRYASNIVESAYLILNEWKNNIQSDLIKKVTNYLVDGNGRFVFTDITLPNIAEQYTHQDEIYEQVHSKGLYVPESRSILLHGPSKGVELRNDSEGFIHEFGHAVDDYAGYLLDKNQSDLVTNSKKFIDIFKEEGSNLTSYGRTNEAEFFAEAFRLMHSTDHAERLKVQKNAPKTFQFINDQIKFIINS
# BoNT-F LC inh = BoNT F light chain protease inhibition; Multiplex microsphere protease cleavage assay, flow cytometry; inhibition, % at 10 µM; hit rate 0.22% among 360,000; in the data active = inhibition above about 35%, passing the limit was not always enough; inconclusive = no clear call, values can overlap the other calls; also: plate controls were buffer without enzyme for full effect and enzyme alone for no effect
# Bead autofluor = flagged as autofluorescent in microsphere protease counterscreen. AID 624483. compound autofluorescence counterscreen, microsphere flow cytometry; hits give high values. fluorescence intensity (no concentration beside the values). hit rate 3.1% among 360,000; in the data active = fluorescence intensity above about 16000; inconclusive = no clear call, values can overlap the other calls
# BoNT-A LC inh2 = blocks Botulinum neurotoxin A light chain protease; AID 588499; inhibition, % at 10 µM; multiplex microsphere protease substrate cleavage, flow cytometry; hit rate 0.17% among 360,000; also: plate controls were buffer without enzyme for full effect and enzyme alone for no effect
# BJeLR lethal = BJeLR cell viability loss | AID 1554 | hit rate 0.17% among 300,000 | inhibition, % (test concentration not listed) | BJeLR (HRASV12) viability, CellTiter-Glo ATP luminescence, 48 h; in the data active = inhibition above about 50%; inconclusive = no clear call, values can overlap the other calls
# The depositor's hits bear a star; i = inactive; ? = inconclusive; . = no result shown. Rule as the data show it, unless noted: active = inhibition above about 30%; inconclusive = no clear call, values can overlap the other calls; inactive = below that.
SMILES,Anthrax LF inh2,BoNT-F LC inh,Bead autofluor,BoNT-A LC inh2,BJeLR lethal
O=C(Nc1cccc(C(F)(F)F)c1)c1cc(-c2ccco2)on1,0,7,3180,-1,-5
CC(CN1CCN(C)CC1)OC(=O)c1ccc(Cl)cc1Cl (stereo not drawn),-4,-1,16186*,?,5
COc1ccccc1NC(=O)c1cc(Cl)ccc1NC(=O)c1ccco1,-6,-16,2849,0,-7
C=CCn1c(O)c(N=NC(=S)Nc2ccc(OC)c(Cl)c2)c2ccccc21,30*,6,8602,29,21
CCCOc1cccc(-c2cc(C(=O)NNC(=S)NCC)c3ccccc3n2)c1,-3,-4,24056*,-3,-1
O=C(CCC(NC(=O)OCc1ccccc1)C(=O)OCC(=O)N1CCCCC1)OCC(=O)N1CCCCC1 (stereo not drawn),-8,6,21055*,3,-3
CCN(CC)C(=O)c1csc(Nc2ccc(C)cc2)n1,3,-1,11087,-1,.
C#CCNC(=O)C[C@@H]1C[C@@]2(C(=O)OCC)CCCC=C2N(CCCCCCCC)C1=O,6,-11,6193,0,.
CCCCNC(=O)C1(C)CCN1C(=O)Cc1cccc2ccccc12 (stereo not drawn),-2,0,2999,0,.
COc1ccc(NC(=O)c2ccc(S(=O)(=O)N3CCOCC3)cc2)c(OC)c1,-2,-6,24065*,-3,-8
CCSc1nnc(-c2cccc(S(=O)(=O)N(CC)CC)c2)n1Cc1ccccc1,-2,-3,16031,?,19
CCOC(=O)c1ccc2c(c1)n(CC)c(/C=C/N(C)c1ccccc1)[n+]2CC,4,8,11092,3,9
O=C(COc1coc(CN2CCc3ccccc3C2)cc1=O)Nc1ccc(F)cc1F,-3,-5,5436,-2,3
Cc1cc(C)n2nc(SCCC(=O)NCCc3ccccc3)nc2n1,-1,0,18555*,3,-6
CCc1nc2ccc(C(=O)NCC3CCCCC3)cn2c1N(C)Cc1nccs1,-17,4,4297,0,.
COc1cccc2[nH]c3c(N4CCC(C)CC4)ncnc3c12,0,-4,23249*,0,-3
Cn1nnnc1SCC(=O)Nc1ccccn1,-7,5,22271*,?,-3
CCOc1cc(N2CCOCC2)c(OCC)cc1NC(=O)c1ccc(OC)c(S(=O)(=O)N2CCOCC2)c1,0,-3,3627,0,.
Cc1cc(C)n(-c2nc(N(c3ccccc3)c3ccccc3)nc(-n3nc(C)cc3C)n2)n1,-2,-5,17611*,-7,-4
CC(C)OC(=O)CSc1nnc2c3ccccc3n(C)c2n1,0,-2,2622,0,0
CC1(C)CC(NC(=O)C23CCC(C)(/C(=N/O)C2)C3(C)C)CC(C)(C)N1 (stereo not drawn),0,-1,22387*,?,-1
Cc1nc(N2CCN(c3ccccc3)CC2)nc2c1C(=O)CC(c1ccccc1)C2 (stereo not drawn),-12,6,17903*,6,-4
O=C(Cn1nc([N+](=O)[O-])nc1Br)NC(c1ccccc1)c1ccccc1,1,-3,2412,0,-7
Cc1ccc2oc3c(c(=O)c2c1)C(c1cccc(Br)c1)N(Cc1ccco1)C3=O (stereo not drawn),-5,0,18391*,3,.
Clc1ccc(-c2nnc3n2CCCC3)cc1,1,-1,21835*,0,-8
SMILES,Anthrax LF inh2,BoNT-F LC inh,Bead autofluor,BoNT-A LC inh2,BJeLR lethal
Cc1cc(Br)ccc1NC(=O)CN(C)C(=O)c1cccc(S(=O)(=O)N2CCN(C)CC2)c1,-3,-5,3939,0,.
COc1ccccc1NC(=O)/C=C\c1ccco1,-8,4,3971,-1,7
COC(=O)c1cc(COc2ccc3c4c(c(=O)oc3c2)CCCC4)c(C)o1,-3,-14,9343,-1,4
O=C(NCc1ccccc1Cl)c1csc([C@@H]2C[C@H](O)[C@@H](CO)O2)n1,-3,8,3284,0,.
Cc1ccccc1-c1cc2nc(NCc3ccccc3F)n(C)c(=O)c2s1,-8,-19,2914,-1,.
O=C(CC1S/C(=N/N=C2CCCCCC2)NC1=O)Nc1ccc(Br)cc1F (stereo not drawn),-2,-12,6801,-3,0
CCOC(=O)CC(=O)CSCC(=O)Nc1ccc(C)cc1,0,0,22826*,2,0
CC1(C)NC(=O)N(CCSc2ccc(Cl)cc2)C1=O,-2,3,19822*,2,-1
Oc1ccccc1/C=N/Nc1nccnc1Cl,-2,-10,9470,-2,31
O=c1[nH]c2cc([N+](=O)[O-])c(NCCO)c([N+](=O)[O-])c2[nH]1,-3,-1,4591,0,-1
Cn1c(=O)oc2cc(S(=O)(=O)NCc3ccco3)ccc21,-1,4,4388,-1,-18
O=C(CN1C(=O)NC2(CCCC2)C1=O)OCCOc1ccc(Br)cc1,-3,-2,6261,-2,-3
CCOc1ccc(CCNc2nc3c(c(=O)n(C)c(=O)n3C)n2CC)cc1OCC,1,-2,16756*,?,24
CCOC(=O)c1c(-c2ccc(C)o2)csc1NC(=S)NC(=O)c1ccccc1Br,-8,-4,16268*,0,-2
CCC(/C=C1\Sc2ccc(OC)cc2N1CC)=C\c1sc2ccc(OC)cc2[n+]1CCCS(=O)(=O)[O-],48*,16,1738,100*,33
CC(C)(C)c1ccc(Cn2ccc(-c3ccc4c(c3)OCO4)n2)cc1,-4,-1,19826*,1,-4
CC1Cc2ccccc2N1CC(=O)NC(=O)NCc1ccco1 (stereo not drawn),11,-10,17928*,16,0
CCCCCNC(=O)CN(c1ccc2c(c1)OCO2)S(C)(=O)=O,-2,-1,20699*,0,-6
COc1ccc(C2=Nn3c(nnc3-c3ccncc3)SC2)cc1,?,-3,?,?,13
C/C(=N\O)C1/C(=N/O)CC2C1C2(C)C (stereo not drawn),-1,-2,23424*,-1,3
CNc1oc(-c2cccc3ccccc23)nc1C#N,-5,0,3241,0,3
COc1ccc(-n2nc(C(=O)NCc3ccco3)c3ccccc3c2=O)cc1,-1,4,19127*,5,3
CC(NC(=O)COC(=O)C1CCN(c2ccc(C(F)(F)F)cn2)CC1)c1ccc(Br)cc1 (stereo not drawn),0,-3,6128,-1,12
O=S(=O)(c1ccc(F)cc1)N1CCC(n2cnc3ccccc32)CC1,-12,-25,3877,-2,-7
COCCCNC(=O)C[C@@H]1C[C@@]2(C(=O)OC)CCCCC=C2N(Cc2ccco2)C1=O,-11,6,5758,0,.
SMILES,Anthrax LF inh2,BoNT-F LC inh,Bead autofluor,BoNT-A LC inh2,BJeLR lethal
Cn1c(=O)c2[nH]c(CN(Cc3ccccc3)Cc3ccccc3)nc2n(C)c1=O,2,-5,6061,-1,4
COc1ccccc1OCc1nnc(SCC(=O)N2CCCCC2)o1,-1,3,5499,-1,-14
CCOc1cc(C(c2c(C)[nH][nH]c2=O)c2c(C)[nH][nH]c2=O)ccc1OC(=O)c1cccc([N+](=O)[O-])c1,0,-4,19908*,3,15
NC(=O)c1c(N)[nH]c(C(=O)c2ccccc2)c1-c1ccccc1Br,4,4,6169,0,.
CCOC(=O)c1c(C)c(C(=O)Nc2ccc3c(c2)OCCO3)c(C)n1C,1,-12,23007*,?,2
CN(C)c1nc(Cl)cc(N2CCOCC2)n1,-1,-1,22938*,1,3
Cc1ccc(SCC(=O)O/N=C(\N)c2ccc([N+](=O)[O-])cc2)cc1,-1,3,22162*,3,-18
CCn1cc(C(=O)O)c(=O)c2cc(S(=O)(=O)N3CCCCCC3)ccc21,2,2,4046,0,2
